Consider 13 compounds from PubChem BioAssay AID2590 (National Center for Advancing Translational Sciences (NCATS), 2010).

Each structure is given as a SMILES string. Several values for one entry are separate records, joined by “and”; a condition that tells them apart may be missing. Equal entries are not always repeated. Records with an inconclusive call do not appear. Unmarked numbers belong to inactive results. Activity calls are given as the source filed them. The call rests on the fitted dose curve; in most records, active means well fitted curve in the direction sought with a large enough effect; inconclusive means small, poorly fitted or top-dose-only effect, or another doubt; inactive means no such curve, though single readings can be large or run the other way.
Potency means the concentration at half of the fitted maximal effect.

Lysosomal acid glucosylceramidase (Homo sapiens), sequence (P04062 whole entry N409S): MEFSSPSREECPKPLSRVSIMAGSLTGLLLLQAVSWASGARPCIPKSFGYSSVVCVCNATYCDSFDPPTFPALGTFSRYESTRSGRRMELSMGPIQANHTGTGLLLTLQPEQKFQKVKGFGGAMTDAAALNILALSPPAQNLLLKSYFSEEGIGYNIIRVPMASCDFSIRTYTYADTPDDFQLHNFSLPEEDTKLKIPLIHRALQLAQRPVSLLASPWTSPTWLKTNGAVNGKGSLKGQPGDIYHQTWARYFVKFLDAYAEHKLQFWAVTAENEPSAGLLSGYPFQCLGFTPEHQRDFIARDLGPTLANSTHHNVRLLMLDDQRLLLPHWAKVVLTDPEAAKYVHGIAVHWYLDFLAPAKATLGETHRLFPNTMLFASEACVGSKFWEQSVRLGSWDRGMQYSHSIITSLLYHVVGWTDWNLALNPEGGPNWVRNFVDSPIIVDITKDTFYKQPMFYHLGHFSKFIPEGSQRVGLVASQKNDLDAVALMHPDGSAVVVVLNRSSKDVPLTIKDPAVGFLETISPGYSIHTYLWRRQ

The target of this assay is Lysosomal acid glucosylceramidase (Homo sapiens) (UniProt P04062). Briefly: qHTS Assay for Inhibitors and Activators of N370S glucocerebrosidase as a Potential Chaperone Treatment of Gaucher Disease: Primary Screen Confirmation.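 On Potency: enzyme source is Gaucher patient spleen homogenate not purified recombinant protein.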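 On activity change, negative = inhibition: 0% = enzyme with DMSO and -100% = no enzyme basal signal.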 The conditions noted are these: N370S glucocerebrosidase enzyme activity, fluorogenic substrate; series mostly up to 54 µM; activity change, negative = inhibition: at the top concentration. An outline of the steps:
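Patient-spleen homogenate carrying N370S GC (27 ug) in pH 5.0 citrate buffer with 0.01% Tween-20, 1 mM 4-methylumbelliferyl-beta-glucoside, 40 min at 37C; fluorescence 365/440 nm after NaOH/glycine stop; AC50 from Hill fits.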
Turning to `O=S(=O)(c1ccc(Cl)cc1)N1CCN(c2nc(-c3cccs3)nc3ccccc23)CC1`, the Potency was 1.46 µM (active) and 1.13 µM (active) and 1.63 µM (active).

Regarding `CCOC(=O)c1ccc(S(=O)(=O)N2CCN(c3nc(-c4cccs4)nc4ccccc34)CC2)cc1`, the Potency was 0.819 µM (active). As for `O=S(=O)(c1cccc(C(F)(F)F)c1)N1CCN(c2nc(-c3cccs3)nc3cc(Cl)ccc23)CC1`, the “activity change, negative = inhibition” value was 0.777%. On to `CCOc1ccccc1NC(=O)CN(c1ccc(C)cc1)S(=O)(=O)c1c(C)noc1C`, for which the “activity change, negative = inhibition” value is 20.7%. On to `O=S(=O)(c1cccc2ccccc12)N1CCN(c2nc(-c3cccs3)nc3ccccc23)CC1`, for which the Potency was 0.819 µM (active). The same measure, in the same setting: to `COC(=O)c1nc(N2CCN(S(=O)(=O)c3ccc(C)cc3)CC2)c2ccccc2n1` belongs 16.3 µM (active); to `S=C(NCCCN(Cc1ccc(Cl)c(Cl)c1)c1ccc(Br)cn1)NCCc1cnc[nH]1`, 18.3 µM (active). In the case of `CCCCN(Cc1ccc(Cl)c(Cl)c1)c1ccc(Br)cn1`, the “activity change, negative = inhibition” value was -6.38%. On to `CCOc1ccc(S(=O)(=O)N2CCN(c3nc(-c4ccccc4)nc4ccccc34)CC2)cc1`, for which the Potency is 4.11 µM (active). The same measure, in the same setting: to `O=S(=O)(c1ccc(F)cc1F)N1CCN(c2nc(-c3cccs3)nc3ccccc23)CC1` belongs 1.27 µM (active). In the case of `CC(=O)c1cccc(S(=O)(=O)N2CCN(c3nc(-c4cccs4)nc4ccccc34)CC2)c1`, the Potency was 2.25 µM (active).

Consider `O=S(=O)(c1ccccc1C(F)(F)F)N1CCN(c2nc(-c3cccs3)nc3ccccc23)CC1`, for which the Potency was 0.41 µM (active). As to `O=S(=O)(c1ccccc1F)N1CCN(c2nc(-c3cccs3)nc3ccccc23)CC1`, the Potency is 1.63 µM (active).
